High-throughput results (PubChem)
Most compounds without a hit are left out; they make up all but 11% or so of the library.
Tau FP inhib – qHTS for Inhibitors of Tau Fibril Formation, Fluorescence Polarization. Microtubule-associated protein tau (Homo sapiens), P10636. K18 P301L tau heparin fibrillization, Alexa594 FP, 6 h. Potency, µM (doses to about 57.7 µM), inactives show top-dose activity, negative = inhibition, most hits filed as inhibitors. 280,000 tested, 0.39% active; also: potency is read from the fitted curve at half-maximal effect; nearly all actives have a fitted effect of over 55% in size
Target sequence (P10636 561-689 P618L limits assumed): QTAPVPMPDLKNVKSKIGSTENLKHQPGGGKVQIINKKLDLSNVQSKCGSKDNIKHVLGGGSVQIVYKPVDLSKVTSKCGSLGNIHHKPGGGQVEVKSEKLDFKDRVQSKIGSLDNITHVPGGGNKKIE
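Recombinant K18 P301L […], labeled with Alexa 594 at 0.24 uM over 15 uM unlabeled; heparin inducer 20 uM final; 37 C, 6 hr; FP endpoint.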
Tau fluor cs – Counterscreen qHTS for Inhibitors of Tau Fibril Formation, Fluorescence Polarization; Potency, µM (highest dose often 57.7 µM), for inactives: at the highest dose activity change, negative = decrease; 280,000 tested, 0.93% active; tau K18 P301L Alexa594 fluorescence, heparin fibrillization; AID 1463, 2008; also: potency is read from the fitted curve at half-maximal effect; nearly all actives have a fitted effect of over 55% in size
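Human tau K18 P301L (15 uM unlabeled, 0.24 uM Alexa 594-labeled) in 100 mM sodium acetate pH 7 with 20 uM heparin, 6 hr at 37 C. ThT 30 uM added, 1 hr ambient; Alexa 594 FP and total fluorescence read at 555/632 nm.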
G9a block – qHTS Assay for Inhibitors of Histone Lysine Methyltransferase G9a | Potency, µM (series often up to 102 µM), for inactives: at the top dose activity, negative = inhibition, hits mostly inhibitors | Histone-lysine N-methyltransferase EHMT2 (Homo sapiens), Q96KQ7 | 350,000 tested, 8.8% active | G9a H3K9 monomethylation, AlphaScreen, 2 h; also: potency is read from the fitted curve at half-maximal effect; nearly all actives have a fitted effect of over 75% in size
Target sequence (Q96KQ7 913-1193 limits assumed): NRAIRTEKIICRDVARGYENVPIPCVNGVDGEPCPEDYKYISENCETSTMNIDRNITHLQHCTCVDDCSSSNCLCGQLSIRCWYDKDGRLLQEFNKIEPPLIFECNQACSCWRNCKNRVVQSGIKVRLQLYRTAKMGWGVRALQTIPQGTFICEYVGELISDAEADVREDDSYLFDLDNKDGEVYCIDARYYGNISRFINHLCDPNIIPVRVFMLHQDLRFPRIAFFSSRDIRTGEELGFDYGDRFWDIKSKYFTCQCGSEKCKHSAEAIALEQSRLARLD
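Enzyme 20 nM + cpd, 15 min RT; add b-H3K9 pep 500 nM / SAM 20 uM; 2 h RT; anti-H3K9me1 Ab 0.5 ug/mL + SA donor / anti-rabbit acceptor beads 20 ug/mL each, 10 min; AlphaScreen read.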
Sfp PPTase inh – qHTS Assay for Inhibitors of Bacillus subtilis Sfp phosphopantetheinyl transferase (PPTase). 4'-phosphopantetheinyl transferase ffp (Bacillus subtilis), Q9F4F7. Biochemical Sfp PPTase activity, qHTS. Potency, µM, without a hit: largest response in the series, negative = inhibition, hits mostly inhibitors. 310,000 tested, 3.5% active. AID 1490, 2009;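 also: the enzyme is Sfp with the accession as filed and its product quenches rhodamine fluorescence; potency is read from the fitted curve at half-maximal effect; 0% = enzyme reaction without inhibitor and -100% = no enzyme wells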
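Reaction rates are the 30-min fluorescence difference (ex 525, em 598 nm) in wells containing 15 nM Sfp, 5 uM rhodamine-CoA and 12.5 uM BHQ-2-YbbR at pH 7.6 with 10 mM MgCl2.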
Tau ThT inhib – qHTS for Inhibitors of Tau Fibril Formation, Thioflavin T Binding. Microtubule-associated protein tau (Homo sapiens), P10636. recombinant tau K18 P301L (four-repeat tau fragment), heparin-induced fibrillization, ThT fluorescence. Potency, µM (series often up to 57.4 µM), inactives show at the highest dose activity, negative = inhibition, hits mostly inhibitors. 270,000 tested, 2.1% active. AID 1460, 2008; also: potency is read from the fitted curve at half-maximal effect; nearly all actives have a fitted effect of over 55% in size
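Heparin-induced (20 uM) aggregation of recombinant human K18 P301L tau, 15 uM unlabeled with 0.24 uM labeled, pH 7 acetate buffer, 6 hr at 37 C with compound. Fibrils quantified by 30 uM ThT fluorescence after 1 hr ambient incubation.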
FBPA coupling cs – qHTS Assay for Inhibitors of Fructose-1,6-bisphosphate Aldolase from Giardia Lamblia: Coupling assay counterscreen; coupling enzyme system counterscreen, AmpLite Red fluorescence; activity change, negative = inhibition, % at 58.2 µM, hits read low; 290,000 tested, 0.67% active; AID 2472, 2010; in the data active = activity change below about -30%
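Counterscreen lacking aldolase: glyceraldehyde-3-phosphate coupling-enzyme reagent preincubated 10 min at RT with compound (at 57.5 uM final), then substrate/coupling system with AmpLite Red added; fluorescence read at 525/598 nm after 20 min RT.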
Starred values were filed as active, the others as inactive; ? = inconclusive; · = no result given; ! = a repeat was not active; [ ] = another dose, or the depositor's remark. Unless noted, calls follow the shape of the dose curve; as a rule, active = well fitted curve in the direction sought with a large enough effect; inconclusive = small, poorly fitted or top-dose-only effect, or another doubt; inactive = no such curve, though single readings can be large; an effect the other way counts as inactive or inconclusive. Unless noted, % is scaled to controls: 0 for no effect and ±100 for the full control effect.

SMILES	Tau FP inhib	Tau fluor cs	G9a block	Sfp PPTase inh	Tau ThT inhib	FBPA coupling cs
COc1ccc(C)cc1NC(=O)Cc1ccc(NC(=O)N2CCCCc3ccccc32)cc1	2.1%	-1.5%	-1.0%[59 µM]	·	-2.2%	·
CC(O)C(N)C(=O)O (centres undefined)	·	·	27.4%[59 µM]	-9.3%	·	·
CCCCOC(=O)/C=C\C(=O)NC(N)=O	5.9%	-7.5%	44.7µM*	-4.2%	?	0.1
O=C(O)c1cccc(Cn2c(Cl)c(/C=N/NC(=O)c3cc4ccccc4cc3O)sc2=O)c1	?	?	10µM*	?	20µM*	13.6
COc1ccccc1CC(=O)Nc1ccc2nc(Nc3cccc(Cl)c3)cc(C)c2c1	?	3.98µM*[quencher]	28.9%[59 µM]	·	?	·
CC(=O)c1sc(NC(=O)C2CC(=O)N(Cc3ccccc3)C2)nc1-c1ccccc1 (centres undefined)	·	·	56.2µM*	·	·	·
CCNc1oc(-c2ccc(OC)cc2)nc1S(=O)(=O)c1ccc(Br)cc1	0.0%	?	56.2µM*	3.3%	-15.6%	-3.9
COc1ccc(C)cc1NCc1ccc(OC)c(C)c1OC	·	·	8.91µM*	-29.4%	·	-3.9
Nc1ncnc2c1ncn2[C@@H]1O[C@H](COP(=O)(O)OP(=O)(O)O)[C@@H](O)[C@H]1O	-2.2%	-0.6%	35.0%[59 µM]	50.1µM*!	4.3%	2.1
O=C(NCC(c1cccs1)N1CCc2ccccc21)c1ccccc1 (centres undefined)	·	·	-2.5%	·	·	·
CCOC(=O)C1CCC/C1=N\NC(=O)CN(c1cc(OC)ccc1OC)S(=O)(=O)c1ccccc1 (centres undefined)	·	·	-18.9%	4.5%	·	0.4
OCC1CCCCN1CC(O)COC(c1ccc(F)cc1)c1ccc(F)cc1 (centres undefined)	·	·	8.91µM*	-11.1%	·	-0.9
O=C(O)c1cccc(Cn2c(Cl)c(/C=N/NC(=O)c3ccccc3)sc2=O)c1	-5.6%	-0.4%	31.4%[0.501 µM]	12.2%	-9.7%	7.7
CCN(CC)C(=O)Oc1ccc(Br)cc1C(=O)Nc1ccc(F)cc1F	-2.9%	-9.7%	21.7%	10.4%	-3.4%	0.8
CCC(C)(C)C1CCC(=NNc2nc3ccccc3[nH]2)CC1 (centres undefined)	?	?	?	-39.3%	15.8µM*	-3.2
O=C1c2ccccc2C(=O)C12OC2c1cccc2ccccc12 (centres undefined)	4.47µM*	-13.1%	6.31µM*	28.2µM*	2.51µM*	-58.0*
Cc1ccc(-c2nn3c(C)nnc3s2)cc1NC(=O)c1ccc(-c2ccc(Cl)cc2Cl)o1	4.9%	7.2%	-20.8%[59 µM]	12.6µM*	-25.2%	0.3
CN(C)CCOc1nc(-c2ccccc2)nc2c1oc1ccccc12	?	-18.3%	?	-21.8%	5.4%	-2.2
COc1ccc(S(=O)(=O)N(C(C)=O)c2ccc3oc(=O)sc3c2)cc1	-14.4%	-16.1%	7.08µM*	10µM*	?	-0.5
COc1cccc(C2C(C(=O)Nc3ccccc3OC)=C(C)Nc3nc4ccccc4n32)c1 (centres undefined)	-11.8%	?	-19.7%[59 µM]	·	-0.5%	·
COc1cccc(Nc2cc(C)c3ccccc3n2)c1	·	·	-7.0%[2.33 µM]	-2.4%	·	-4.7
NC(=O)C1CCN(C2=C(NS(=O)(=O)c3ccccc3)C(=O)c3ccccc3C2=O)CC1	4.8%	-26.8%	·	3.0%	?	-31.3*
Cc1cccc(NC(=O)COC(=O)c2ccccc2SCC(=O)N2CCCC2)c1	·	·	53.9%	11.0%	·	·
c1coc(-c2nnc3sc(Cc4cccs4)nn23)c1	0.3%	-17.7%	?	-3.8%	?	2.0
Cc1ccc(SCC(=O)N2N=CCC2c2ccccc2)cc1 (centres undefined)	1.3%	-7.0%	-3.2%	12.7%	-9.4%	2.5
SMILES	Tau FP inhib	Tau fluor cs	G9a block	Sfp PPTase inh	Tau ThT inhib	FBPA coupling cs
Cc1ccc(-c2csc(=Nc3ccccc3)n2Cc2ccc3c(c2)OCO3)cc1C	5.4%	-28.0%	14.1µM*	·	-12.9%	·
CCCCCn1c(=O)[nH]c2cc(C(=O)NCc3ccc(OC)cc3)ccc2c1=O	?	-5.6%	-6.0%[59 µM]	·	-8.0%	·
CCN(Cc1cccs1)C(=O)CN1C(=O)NC(c2ccccc2)(c2ccccc2)C1=O	·	·	7.94µM*	·	·	·
CCOc1ccc(Nc2nc(-c3cccc(Cl)c3)c3c(n2)-c2ccccc2OC3)cc1	4.0%	?	12.6µM*	·	14.9%	·
COc1cc(OC)cc(C(=O)NCCc2csc(-c3ccc(C(F)(F)F)cc3)n2)c1	12.0%	-16.4%	9.0%[59 µM]	·	-7.8%	·
COc1cccc2cc(C(=O)N3CCC(C)CC3)c(=O)oc12	-13.8%	-9.7%	50.1µM*	-11.3%	-11.3%	1.3
COc1ccccc1N1CCN(C2CCN(C(=O)COc3cccc(C)c3)CC2)CC1	-1.5%	-5.4%	8.91µM*	-24.9%	-10.4%	0.9
CNC(=S)N/N=C(\C)c1ccc2c(c1)OCO2	5.6%	2.6%	?	79.4µM*	-2.1%	3.0
CC(C)N1CC=C2C(C#N)=C(N)C(C#N)(C#N)C(c3ccccc3)C2C1 (centres undefined)	?	-18.3%	?	0.4%	?	-16.9
CCOc1ccc(C(=O)NCCC2=CCCCC2)cc1OCC	-0.5%	4.3%	?	-0.2%	-7.1%	6.2
CN(C(=O)COC(=O)CSc1cc(Cl)ccc1Cl)c1c(N)n(Cc2ccccc2)c(=O)[nH]c1=O	·	·	7.08µM*	·	·	·
CC(=O)N1CCN(S(=O)(=O)c2cccc(C(=O)Nc3ccc4c(c3)CCC4)c2)CC1	6.7%	7.8%	28.2µM*	4.6%	9.4%	0.3
Clc1ccc(-c2nnc3sc(-c4ccc(Br)o4)nn23)c(Cl)c1	-0.7%	-7.7%	9.7%[2.33 µM]	11.5%	-4.9%	3.1
Cc1cc(C(=O)COC(=O)c2ccc(N)c([N+](=O)[O-])c2)c(C)n1-c1ccc2c(c1)OCO2	1.8%	?	6.3%[59 µM]	-0.4%	?	-2.8
O=C1OCCN1C(=O)[C@H]1[C@H](c2ccc(Cl)cc2)C(c2cccc(Cl)c2)=NN1c1ccccc1	-12.0%	?	200.8%[59 µM]	3.7%	-10.8%	-2.1
O=C(c1ccco1)N1N=C(c2cccs2)CC1c1ccc(F)cc1 (centres undefined)	-5.2%	-5.7%	-28.8%[59 µM]	56.2µM*	-2.0%	0.1
COc1ccccc1CNC(=O)c1cccc(-c2ccccc2OC)n1	1.0%[81.3 µM]	-7.7%[81.3 µM]	?	15.2%	-12.6%[81.4 µM]	1.5
